# Hit rate of the full screen: of about 220,000 compounds, about 830 (0.38%) were called active. What follows is part of a selection rich in actives, with near analogues and random picks from the rest. Unmarked numbers belong to inactive results. The rule behind the calls is not given here.
# Biological target: Regulator of G-protein signaling 16 (Homo sapiens) + Guanine nucleotide-binding protein G(o) subunit alpha (Homo sapiens) (UniProt O15492+P09471)
# Assay: RGS16-Galphao interaction inhibitors and enhancers – biochemical, human proteins, multiplexed bead flow cytometry, primary screen (AID 1441);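 note: Galphao activated by GDP with aluminum fluoride before binding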
# Conditions: bead-based flow cytometry RGS16-Galphao binding, fluorescence; at 10 µM; actives lie on both sides
# Chain of Regulator of G-protein signaling 16 (Homo sapiens) + Guanine nucleotide-binding protein G(o) subunit alpha (Homo sapiens) (O15492 whole entry, looked up): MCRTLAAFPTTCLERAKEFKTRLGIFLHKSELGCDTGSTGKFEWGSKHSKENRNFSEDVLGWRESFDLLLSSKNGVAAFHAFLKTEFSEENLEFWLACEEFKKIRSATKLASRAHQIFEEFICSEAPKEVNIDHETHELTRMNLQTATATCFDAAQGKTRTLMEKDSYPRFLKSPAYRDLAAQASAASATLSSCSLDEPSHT
# Chain of Regulator of G-protein signaling 16 (Homo sapiens) + Guanine nucleotide-binding protein G(o) subunit alpha (Homo sapiens) (P09471 whole entry, looked up): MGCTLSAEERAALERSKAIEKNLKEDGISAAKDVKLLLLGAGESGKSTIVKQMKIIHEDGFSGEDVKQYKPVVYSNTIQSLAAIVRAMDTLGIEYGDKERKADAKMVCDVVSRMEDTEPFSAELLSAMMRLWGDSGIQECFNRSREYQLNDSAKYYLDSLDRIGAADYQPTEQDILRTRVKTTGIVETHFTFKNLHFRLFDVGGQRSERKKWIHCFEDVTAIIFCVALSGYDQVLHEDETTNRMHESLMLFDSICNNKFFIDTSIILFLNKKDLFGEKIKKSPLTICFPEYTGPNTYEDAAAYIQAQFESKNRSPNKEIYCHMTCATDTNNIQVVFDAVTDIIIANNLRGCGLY
row,SMILES,binding response (% of control)
1,COc1ccc(Cl)cc1C(=O)NNC(=O)c1nc2nc(C)cc(C)n2n1,95.3%
2,COc1cccc(C(=O)NCCSc2ccc(Br)cc2)c1,11.1% (active)
3,CCC(C)NC(=O)C1c2ccccc2Oc2ccccc21 (stereo unspecified),103%
4,O=C(Nc1ccc2cn[nH]c2c1)c1ccc(S(=O)(=O)N2CCOCC2)cc1,92.3%
5,CCC(C)N(C(=O)COC(=O)C1C(C(=O)OC)=C(C)NC(C)=C1C(=O)OC)C1CCS(=O)(=O)C1 (stereo unspecified),104%
6,Cc1cc(F)ccc1S(=O)(=O)Nc1ncnc2scc(-c3ccc(F)cc3)c12,95.8%
7,CCCC1C(c2ccccc2)C(C#N)(C#N)C2(C#N)CC1(N)NC2=O (stereo unspecified),178% [activator] (active)
8,O=C(/C=C/c1ccco1)Nc1cccc(-c2nc3ccccc3[nH]2)c1,98.3%
9,COc1ccc(C(=O)C[n+]2ccc(N)c(C)c2C)cc1,99.8%
10,COc1cccc(C(=O)NNC(=O)c2ccccc2Br)c1,105%
11,CCc1nc(NCCO)c(C#N)c2c1CCCC2,92.9%
12,CCOC(=O)C1C(c2ccc(Cl)cc2)NC(=S)NC1(O)C(F)(F)F (stereo unspecified),102%
13,O=c1c(-c2ccc(Cl)cc2)[n+]([O-])c2ccccc2n1OCc1nc2ccccc2[nH]1,108%
14,CCCc1cc(=S)n2c([nH]c3ccccc32)c1C#N,97.3%
15,O=C(NCCc1ccccc1)/C(=C\c1ccc([N+](=O)[O-])cc1)NC(=O)c1ccccc1,101%
16,Cc1ccc(N2C(=O)C3C(c4ccccc4)(C2=O)C3(c2ccccc2)c2ccccc2)cc1 (stereo unspecified),13.2% (active)
17,Cc1cc(C)n(CC(O)CN(c2ccccc2)S(=O)(=O)c2ccc3ccccc3c2)n1 (stereo unspecified),-6.51% (active)
18,Cc1nn(-c2ccccc2)c(C)c1C(=O)OCC(=O)NC(=O)NC1CCCCC1,98.5%
19,Cc1ccc(S(=O)(=O)CC(=O)Nc2c(C)n(C)n(-c3ccccc3)c2=O)cc1,98%
20,CCCn1c(C)cc(C(=O)COC(=O)c2c(C)nn(-c3ccccc3)c2C)c1C,-33.9% (active)
21,O=C(Nc1ccc(Cl)cc1)/C(=C1\CCCN1)[N+](=O)[O-],97.8%
22,O=[N+]([O-])C(=c1ccc2c(c1)N1C3=C(CCCC3)CC3CCCCC31N=2)[N+](=O)[O-] (stereo unspecified),20.9% (active)
23,Cc1cs/c(=N\N=C\c2ccc(O)cc2)n1Cc1ccco1,104%
24,CCN(CC)c1ccc(/C=N/NC(=O)c2cnccn2)c(O)c1,94.6%

row,SMILES,binding response (% of control)
1,Cc1ccsc1C1C(C#N)=C(N)OC2=C1C(=O)CC(C)(C)C2 (stereo unspecified),118%
2,CC(C)CC(=O)NC(=S)Nc1cc(C(=O)O)ccc1Cl,103%
3,NC(=O)c1c(Nc2nc3c(F)cccc3s2)sc2c1CCCC2,95%
4,COc1ccccc1C(=O)n1nc(-c2ccccc2)nc1N,102%
5,NC(=O)c1nnsc1-c1ccc(-c2snnc2C(N)=O)cc1,103%
6,C=CCNC(=O)/C(=C\c1cccc([N+](=O)[O-])c1)NC(=O)c1ccccc1,98%
7,CCN1CCN(C(=O)CCN2C(=O)c3ccccc3C2=O)CC1,93.9%
8,NCCCCCC(=O)N/N=C/c1ccc2nccnc2c1,105%
9,CC(C)(C)C1CCC(=NNC(=O)c2cc(-c3ccccc3)n[nH]2)CC1 (stereo unspecified),85.9%
10,NC(=S)Nc1c(Cl)cccc1Cl,98.9%
11,CC(=O)c1ccc(NC(=S)NC(=O)CC(C)C)cc1,21.8% (active)
12,O=C(OCC(=O)N1CCN(C(=O)c2ccco2)CC1)c1ccccc1Cc1ccccc1,82.8%
13,C/C(=N\NS(=O)(=O)c1ccc(Br)cc1)c1cccs1,-881% (active)
14,Nc1ccccc1C(=O)NC1CCCCNC1=O (stereo unspecified),95.3%
15,CN(C)CCOc1cccc(Br)c1,103%
16,COc1ccc(CN(Cc2ccc(OC)cc2)C(=O)c2cccs2)cc1,99%
17,COc1ccc(OC)c(-n2c(-c3ccn[nH]3)n[nH]c2=S)c1,102%
18,CN1CCN(C(CNS(=O)(=O)c2cccs2)c2cccnc2)CC1 (stereo unspecified),-5.62% (active)
19,CCOC(=O)c1c(CC(C)C)csc1/N=C/C1=C(O)CCCC1=O,103%
20,Cc1cccc(NC(=O)c2nc[nH]c2C(=O)NCC(=O)OCc2ccccc2)c1,110%
21,Cc1ccc(C(=O)N/C(=C/c2cccnc2)C(=O)O)cc1,100%
22,O=C(Nc1ccc(S(=O)(=O)Nc2nccs2)cc1)c1cc(=O)[nH]c2ccccc12,100%
23,Cc1ccccc1NC(=S)N(CCCN1CCOCC1)Cc1cccs1,181% [activator] (active)
24,S=c1[nH]nc(-c2cccs2)n1/N=C/c1cn(-c2ccccc2)nc1-c1ccc(Cl)cc1,98.8%

row,SMILES,binding response (% of control)
1,Cc1ccc(S(=O)(=O)c2c(N)n(C)c3nc4ccccc4nc23)cc1,101%
2,COc1ccc(CC(=O)Nc2ccc(C(=O)NC(C)(C)C)cc2)cc1,99.7%
3,COc1ccc(S(=O)(=O)N(C)C)cc1NC(=O)CSc1ncccn1,101%
4,C/C=C/c1ccc(OCCCCN2CCC(C)CC2)c(OC)c1,95%
5,CCCn1cc(SCC(N)=O)c2ccccc21,85.2%
6,COc1cc(C2/C(=C(\O)c3ccc4c(c3)CC(C)O4)C(=O)C(=O)N2Cc2ccco2)ccc1O (stereo unspecified),-10.7% (active)
7,O=C(CN1CCCCC1)N1c2ccccc2Sc2ccc(C(F)(F)F)cc21,-6.83% (active)
8,CC(C)=C1SC(N2CCN(c3ccc(C)c(Cl)c3)CC2)=NC1=O,99.9%
9,Cc1ccc(OCCCn2c(=O)oc3ccccc32)cc1,106%
10,CN(C)CCNC(=O)/C(=C/c1cccc([N+](=O)[O-])c1)NC(=O)c1ccccc1,219% [activator] (active)
11,O=C(Nc1nc2c(F)cc(F)cc2s1)C1COc2ccccc2O1 (stereo unspecified),99.5%
12,O=C(Nc1cccc(-c2nc3ccccc3[nH]2)c1)c1ccc(C(=O)Nc2cccc(-c3nc4ccccc4[nH]3)c2)cc1,219% [activator] (active)
13,COc1cc(C(=O)Nc2cc(C(F)(F)F)ccc2-n2cncn2)cc(OC)c1OC,98.2%
14,COc1ccc(CCNC(=O)c2ccc(CS(=O)(=O)c3ccc(Br)cc3)o2)cc1OC,107%
15,CC(C)(CNC(=O)c1ccc(Cl)c(S(=O)(=O)N2CCc3ccccc3C2)c1)N1CCOCC1,96.9%
16,Cc1cccc(CN2CCN(Cc3cnn(-c4ccccc4F)c3)CC2CCO)n1 (stereo unspecified),101%
17,NC(=O)Cc1ccc2c(c1)[nH]c1ccccc12,103%
18,COC(=O)c1ccccc1NC(=S)NC(=O)c1ccccc1F,101%
19,Cc1cccc(C)c1NC(=O)CNC(=O)Cc1ccc(Br)cc1,98.2%
20,O=C(NCc1ccc(F)cc1)C1CCC(CNc2c(N3CCOCC3)c(=O)c2=O)CC1 (stereo unspecified),3.97% (active)
21,COc1ccccc1N(C)S(=O)(=O)c1ccc(C(=O)NC2CCCCCC2)cc1,102%
22,CCN(CC(=O)Nc1ccc(Cl)c(S(=O)(=O)N(C)C)c1)Cc1nc2ccccc2c(=O)[nH]1,107%
23,COc1cc(OC)cc(C(=O)NCCSCc2ccco2)c1,97.1%
24,Cc1cc(NC(=O)COc2ccc(Cl)cc2Cl)n(CCC#N)n1,93.4%

row,SMILES,binding response (% of control)
1,CCOC(=O)N1CCN(C(=O)COc2ccc(Cl)cc2C)CC1,97.8%
2,CC(C)CC(=O)Nc1cc(C(F)(F)F)ccc1N1CCOCC1,101%
3,COc1ccc(OC)c(/C=N/NC(=O)CSc2nnc(C)n2-c2ccccc2)c1,97.7%
4,O=C(CN1CCCCCC1)N1c2ccccc2Sc2ccc(C(F)(F)F)cc21,81.4%
5,COC(C[C@H](O)CC(=O)COCc1ccccc1)OC,110%
6,O=S(=O)(NN=C1CCCCCCC1)c1ccc(Br)cc1,106%
7,O=C(NNC(=S)NC1CCCCC1)c1ccccc1Cl,99.1%
8,O=C(Cc1c[nH]c2ccccc12)OCCOC(=O)Cc1c[nH]c2ccccc12,97.3%
9,CC(=O)Nc1ccc(/C=N/Nc2ccc(C(=O)c3c(C)cc4ccccn34)cc2[N+](=O)[O-])cc1,89.3%
10,CC(=O)N1CC[n+]2c(-c3ccc([N+](=O)[O-])cc3)csc21,12.8% (active)
11,Cc1cc(C)cc(C(=O)N2CCN=C2SCc2ccc([N+](=O)[O-])cc2)c1,96.2%
12,O=C(NCCc1c[nH]c2ccc(Cl)cc12)c1ccc([N+](=O)[O-])cc1,112%
13,Cc1ccc(-n2c(Cc3cccs3)nnc2SCC(=O)OC(C)C)cc1,103%
14,O=C(O)Cc1sc(-c2ccc(C(=O)O)cc2)nc1-c1ccccc1,99.1%
15,C/C(=N\NC(=O)c1cccnc1)c1ccc(-c2ccccc2)cc1,95.2%
16,O=C(COC(=O)/C=C/c1ccc2c(c1)OCO2)NC1CCS(=O)(=O)C1 (stereo unspecified),98.5%
17,COC(c1ccccc1)c1nnc(CCC(=O)N2CCN(CCOc3ccccc3)CC2)o1 (stereo unspecified),101%
18,Clc1ccc(C2CC(c3cccs3)n3ncnc3N2)cc1Cl (stereo unspecified),103%
19,Cc1ccc(OC(=O)c2c(C)nn(-c3ccccc3)c2C)cc1,96.3%
20,Cc1ccc(NC(=O)NCC(c2cccnc2)N2CCOCC2)cc1 (stereo unspecified),105%
21,O=C(COc1ccccc1)N1CCc2ccccc2C1,102%
22,Cc1ccc(C)c(NC(=O)C(OC(=O)c2ccc(C)s2)c2ccccc2)c1 (stereo unspecified),112%
23,CN1CCN(S(=O)(=O)c2ccc(N3CCN(S(=O)(=O)c4cccs4)CC3)nc2)CC1,98.8%
24,COc1ccc(CNC(=O)C2CCC(CNc3c(N4CCOCC4)c(=O)c3=O)CC2)cc1 (stereo unspecified),104%
